# Data: PubChem BioAssay AID1508600 (Functional Genomics Laboratory (NCATS/FGL), 2020)
# Screen size: about 53,000 sequences; about 3,700 (7%) were called active.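 How the source made its calls: active means gene knockdowns whose robust z-score for IL-1 alpha signal is at least 2 or at most -2, so actives lie on both sides; inactive means the rest.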 The entries come from a sample that favours actives as a whole.
# Assay: Components of the Cytosolic LPS Sensing Pathway: Gene Identification via Genome-wide siRNA Screen;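 further: robust z of the log signal after scaling to non-targeting control siRNA wells of the plate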
# Details: RAW264.7 macrophages, IL-1a HTRF, actives lie on both sides, screened at 100 nM (by protocol), cells primed 5 h with Pam3CSK4 first
# Summary of the method: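 Knockdown: 100 nM siRNA, 48h, RAW264.7. Stimulation: Pam3CSK4 5 h, then LipidA via TransIT-TKO 24 h. Output: supernatant IL-1a HTRF, negative-control-normalized, log robust z-score; viability by CellTiter-Glo.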
row,Sequence,z-score
1,CCGUUUACCAACCAAGAAUTT against Tnfrsf17,0.0608 (inactive)
2,GCUGUACCACAACUAGUCATT against Cdc7,0.977 (inactive)
3,GGCUGGAGCCUCAAAUAUCTT against Rapsn,-0.574 (inactive)
4,GGUUAUCAAACAGGUGUUGTT against Aldh3b1,2.22 (active)
5,CCUAACCAAGAUCCAAUCUTT against 6330549D23Rik,-2.85 (active)
6,CCGUAUGAACGUGUGAUAATT against Rasef,0.142 (inactive)
7,GGCAUGCUGGAAUCAAACATT against Dppa2,0.699 (inactive)
8,CCUUGUCCCUUUACCUCAATT against Plk5,-1.39 (inactive)
9,GCCAUGUAGCACGUAACAGTT against Haus6,-0.368 (inactive)
10,GGAGGUUCUACCCUGUUCATT against Actr1a,0.48 (inactive)
11,GGUGAAGAAAGCACUGUUUTT against Olfr980,0.0649 (inactive)
12,GGCAUCUUUUGAAACAAUATT against Ubxn8,-1.04 (inactive)
13,GCAGGAAGUAAAAUCUCUUTT against Tmem183a,0.707 (inactive)
14,GGUCAAGGAGAUCACCUUCTT against Comp,-1.27 (inactive)
15,GGUGAUGGAGAAGAGAAGATT against Fam107b,2.88 (active)
16,GGUGGUAAAUAAUUAAGGATT against Clec14a,0.623 (inactive)
17,CCACUUACAUGUCAGAUUATT against Slc30a6,1.09 (inactive)
18,CCAGGAAUCAGUCUAUACUTT against Lrrc15,1.45 (inactive)
19,GGAACUGAAUGCGGAAUUCTT against Chil1,0.261 (inactive)
20,CGCAUUUCGAAUAAAGACATT against Mettl22,-0.546 (inactive)
21,GGCAUUCAGAAAUCCAGUATT against Zdhhc2,-0.942 (inactive)
22,GCGGAACUGACUUUCCUGATT against Rhot2,0.443 (inactive)

row,Sequence,z-score
1,GGUGUCUUUCUUCACUCUUTT against Olfr862,0.225 (inactive)
2,GGACAACUAUGAAUUAGUGTT against Pfkp,-0.801 (inactive)
3,GGCAACAUGCGGACAACAUTT against Trim14,-0.42 (inactive)
4,CCAAGCAUUCGAGUAUGUUTT against Ctsj,1.07 (inactive)
5,GGGAUGGCCAUAGAACAGATT against Echdc2,-0.211 (inactive)
6,GGAACAAAUCCUGGAACUGTT against Zfp449,1.15 (inactive)
7,GGAAUGGGCAGUAUGAGUUTT against Ocrl,-1.73 (inactive)
8,GGAGACAAAGCAUUAUCUATT against Usp33,-0.366 (inactive)
9,GGAGACUGUCUAAUAAAAATT against Medag,0.0572 (inactive)
10,GGAAUCAUCUGAACACACATT against Ctcf,-2.18 (active)
11,GCAAGUAGAAACCCUUAAUTT against Scara5,-0.0354 (inactive)
12,GAUGAUUGACGACAUGGAATT against Rgs9bp,0.656 (inactive)
13,GGACUUGGGUCAUUGUGAGTT against Grpel1,-0.93 (inactive)
14,GGAGGAGACUAAAGAAAAUTT against Myf6,-1.53 (inactive)
15,GGCAGUAUCAAAGAAAUUGTT against Rps6ka3,3.43 (active)
16,GGCGCACACUUUCACCUAATT against Tmem170,0.194 (inactive)
17,CGAAGUCGUGGCAAUGAUUTT against Nfu1,1.39 (inactive)
18,GCAGCUGCACUAAAGAACGTT against Dlg1,2.9 (active)
19,GGAGACCUCAGCUGAUAUUTT against Tmem109,0.51 (inactive)
20,GCGUGAACGUAUUUGUUACTT against Pcdhgc3,0.203 (inactive)
21,GCUGUGGUAAACUGAAACUTT against Glis2,-1.89 (inactive)
22,GGAAGAUGUAUUCUUCUCCTT against Gemin4,0.499 (inactive)

row,Sequence,z-score
1,GGGUCCAGUAUCCAUCAAATT against Sf3a1,-2.7 (active)
2,GGGCCUGGAUUACUUACACTT against Srpk1,4.83 (active)
3,CGGUCCCAAACGGUCAAGUTT against Tafa2,1.69 (inactive)
4,CCCUCAAAUAACAUCCAGGTT against Sh3d21,-1.93 (inactive)
5,GUGAAGAGGAGCAGGACUUTT against Klrc3,0.261 (inactive)
6,GGGAGAACAGUGUUCAGAGTT against Bhlha15,-0.151 (inactive)
7,GGAGGAGAAUGCCACAACUTT against Cd320,-0.227 (inactive)
8,GGCUACAGCCGUCAAAGAUTT against R74862,-0.091 (inactive)
9,CCAGUGGAAAUAACUUGUGTT against Fam53a,1.58 (inactive)
10,GCUGCACAAGUGCAUUUUUTT against Srp14,-1.34 (inactive)
11,GAUAUUCCUGCUCACAGUGTT against Olfr1265,-1.04 (inactive)
12,GCGAAACUUCCAGAUCUAGTT against Cnot11,2.14 (active)
13,GGCCAUAAAACAUAAGCUATT against Tmem17,0.163 (inactive)
14,GGAGAUGUUGGACUUCAUGTT against Nxnl2,-2.42 (active)
15,GGAAAGCUAAGGCUGUACUTT against Dnal1,-0.103 (inactive)
16,GGCAAGACUAUGAAUAUAATT against Ufsp2,-0.486 (inactive)
17,GGAAUAUGAGAAAAUGAGCTT against Ctsc,0.239 (inactive)
18,GGUAUCAAGGUGAAGUUGATT against Septin1,0.776 (inactive)
19,UACCCAUUGUCAAGUUGGATT against Grm4,-0.634 (inactive)
20,CCCAAACAGACUAGAUCCGTT against Rab20,3.37 (active)
21,GGAUGUUGGCAGCCGAACATT against St3gal2,-0.684 (inactive)
22,CACGACCUAGGUGUGACCATT against Arrdc2,-2.31 (active)

row,Sequence,z-score
1,GGAGCUUUUUAUGUUUUAGTT against Fam177a,1.93 (inactive)
2,GGCCAAGAGAAUCUAAAGATT against Strn4,-0.338 (inactive)
3,GGUCAAUUAUGAAGCACCUTT against Pabpc4,0.158 (inactive)
4,GGGUGAUUUCUAUUCACUATT against Pam,-0.633 (inactive)
5,GCAAUGGAACUAUUAUUCATT against Cd28,2.48 (active)
6,GGUGGAGAAGCAGAUGCUUTT against Nek2,2.25 (active)
7,GGAUGACUGUAUCUGUACUTT against Ttc3,0.0197 (inactive)
8,GGUUUGUAAAGGUUAUGACTT against Nell2,0.0203 (inactive)
9,CCCUGGAUUGAGGAUCGUUTT against Mrgpra8,-1.14 (inactive)
10,GGAGAUCUGCUCUAAUUAUTT against Eif1ax,2.21 (active)
11,GGAAACAAGGAAGCAAUUATT against Psmd1,-3.01 (active)
12,GGAGCUGAGGAAUUGAUCCTT against Pudp,-1.97 (inactive)
13,CCCAAUAUGUUAGACCCUGTT against Slc16a8,0.448 (inactive)
14,GGAUCCUCUGGUAAAGGGATT against Gng11,-1.75 (inactive)
15,GGCAGAAUACUAUAUAUAGTT against Tmx2,0.879 (inactive)
16,CCGGGAUGGAGAAUAAGCUTT against Fgfbp3,-0.264 (inactive)
17,GUACUUGAAACGAACUGGATT against B4galnt4,-1.68 (inactive)
18,GGGACUCUUCUACGAGUUUTT against Lims2,0.836 (inactive)
19,CCAGUAUCUAAUUGGAAUATT against Paqr8,2.07 (active)
20,GCCUUGGUACACUAAACUCTT against Rhcg,-0.426 (inactive)
21,GCUCGUUUGUGUAUAAGGATT against 4930503L19Rik,0.276 (inactive)
22,GCUAGUUAAGAGGAGGCUGTT against Nob1,-0.252 (inactive)

row,Sequence,z-score
1,GCAGUCUUUUGGAUAGGUUTT against Ccni,0.86 (inactive)
2,GGACCAUGAGAAAUUUAAUTT against Nr2f1,1.41 (inactive)
3,GCCUAUUGGCCUGAUAUGUTT against Gpr141b,0.173 (inactive)
4,CCAAGUCUUGUAGUGGAGUTT against Vdac3,-0.269 (inactive)
5,CCCAUUAGAUGCUGAAUAUTT against Stmn1,0.139 (inactive)
6,GGCAUAGCUCAGUGAUAGCTT against Tmem19,0.117 (inactive)
7,GGUAUUUCGAAACCUCCGUTT against H2-Q10,2.01 (active)
8,GGCAUUCCUCUUGAAUAUUTT against Dck,-0.805 (inactive)
9,GGAUCUUAGUAAUAUUGGUTT against Ash2l,-0.72 (inactive)
10,GGUUCUACCUCAAGAUGUUTT against Srd5a2,0.0188 (inactive)
11,GGAAUCCUUUUCUUUCUAATT against Slc13a1,0.0492 (inactive)
12,GAUCUUUCGACACAUCACCTT against Cyp4a12a,-2.02 (active)
13,GGAAAGGAGUCUGCCAGCUTT against Tef,-1.29 (inactive)
14,GGAAACAUAACCUUCAAUGTT against Wdr3,1.13 (inactive)
15,GGGAAGCAGAAAUGAGAAATT against Pdcd5,0.135 (inactive)
16,GGUGACUAGAAAAAUGGAUTT against Cd1d1,0.528 (inactive)
17,GGCUUCAGCAAAGACAAUGTT against Ache,-1.07 (inactive)
18,CCGAGUCUUGAACUAGGCATT against Six2,-2.01 (active)
19,GUUUCCUUGUGCUAAUGUUTT against Olfr1199,1.15 (inactive)
20,CGAUUCAUUCAGUUUGUAATT against Terb1,-0.631 (inactive)
